# AF4-AF9 inh: blocks AF4 peptide binding to human AF9; AlphaScreen, biotin-AF4 peptide binding to FLAG-AF9; inhibition, % at 10 µM; 350,000 compounds, 0.47% hits;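 active means every replicate reaching a set inhibition limit, whatever the replicate mean, cut at about 25% in these data; inconclusive means mean inhibition reaches that limit but some replicates miss it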;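 further: 0% = plate neutral control median and 100% = total signal loss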
# FGF22 binding: FGF22 (human) thermal shift binding; activity (Tm shift, normalised), % at 9.99 µM; Q9HCT0; recombinant FGF22 thermal shift, SYPRO orange fluorescence; percent of sucrose octasulfate shift, DMSO zero; 340,000 compounds, 1.5% hits;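 active means mean Tm shift, scaled 0 neutral to 100 positive control, at about 1.3% or above, every replicate too, limit read from the data; inconclusive means no clear call, values can overlap the other calls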
# Target sequence (Q9HCT0 whole entry, looked up): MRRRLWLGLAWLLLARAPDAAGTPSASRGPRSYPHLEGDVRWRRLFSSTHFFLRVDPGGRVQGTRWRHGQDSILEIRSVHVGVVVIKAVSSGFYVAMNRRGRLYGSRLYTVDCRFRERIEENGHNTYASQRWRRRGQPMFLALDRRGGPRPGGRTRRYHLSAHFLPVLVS
# Wnt act: activators of Wnt/beta-catenin signaling; activation, % at 9.35 µM; Wnt/beta-catenin reporter cell assay, activator, plate reader; 300,000 compounds, 1.2% hits; AID 743398; in the data active means activation above about 30%, passing the limit was not always enough; inconclusive means no clear call, values can overlap the other calls;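 further: 0% = neutral control wells and 100% = positive control wells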
# esBAF inh: inhibitors of esBAF chromatin remodeling in mouse ES cells; 350,000 compounds, 2% hits; AID 602393; reporter increase, % at 12.5 µM; Bmi1-luciferase knock-in reporter, 24 h; 100% = twice the neutral-well signal; in the data active means activation above about 40%; inconclusive means no clear call, values can overlap the other calls;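 further: 0% = median of the plate's neutral control wells and 100% = double that signal; a rise in the Bmi1 reporter signal indicates esBAF inhibition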
# MITF TRPM1 HTS: MITF TRPM1 promoter activation in melanoma cells | SK-MEL-5 TRPM1-promoter luciferase, 24 h; % of positive control, neutral wells = 0 | activation, % at 12.5 µM | 300,000 compounds, 0.75% hits;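 active means mean activation of at least 80% with every replicate also reaching 80%; inconclusive means mean reaches 80% but some replicate falls short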;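 further: 0% = neutral control wells and 100% = parthenolide positive control wells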
# SMARCA2 activ: increases SMARCA2 function in MMTV reporter cells; MG213 cells, MMTV-luciferase reporter, dexamethasone, overnight; activation, % at 9.1 µM; 370,000 compounds, 1% hits; in the data active means activation above about 7.8%;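 further: 0% = vehicle wells and 100% = reference activator wells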
# An asterisk follows results filed as active; ? = inconclusive; . = no result shown. Shown are actives, neighbours in structure and some others; about 4.3% of the full set was active somewhere.
SMILES,AF4-AF9 inh,FGF22 binding,Wnt act,esBAF inh,MITF TRPM1 HTS,SMARCA2 activ
COc1cccc(CN(C)C[C@@H]2OCc3ccccc3-c3c(n(C)c4ccccc34)C(=O)N([C@H](C)CO)C[C@H]2C)c1,15.1,-0.3,.,.,.,.
Cc1ccc2nc(-c3ccc(NC(=O)CN4CCN(c5ccccn5)CC4)cc3)sc2c1,1.2,-0.1,35.8*,.,.,6.8
COc1ccccc1CN1C[C@H](C)[C@H](OC)CN(C)C(=O)c2cc(NC(C)=O)ccc2OC[C@@H]1C,1.6,0.4,.,-1.3,.,.
CCCOc1ccc(-c2cc(C(=O)NCC3CCCO3)c3ccccc3n2)cc1 (stereo not drawn),-0.9,0.1,5.3,23.4*,22.0,-4.8
C/C(=N\NS(=O)(=O)c1ccc([N+](=O)[O-])cc1)c1ccc(NC(=O)c2ccco2)cc1,-0.6,42.7,34.1*,-0.1,68.1,0.1
CCN(CC)C(=S)SCC(=O)c1ccc(F)cc1,.,.,?,48.4*,76.2,3.7
O=C(NNC(=S)NC(=O)c1ccccc1)c1ccc(O)cc1,-0.2,0.0,-0.2,1.5,-4.0,-0.2
O=c1c2ccccc2cnn1CCOc1cccc(Br)c1,-1.6,-0.1,20.9,49.0*,-2.3,4.8
CS(=O)(=O)Nc1ccc2c(c1)[C@@H]1C[C@@H](CC(=O)N3CCCCC3)O[C@H](CO)[C@@H]1O2,.,0.1,.,3.9,.,.
COc1ccccc1Nc1nc(-c2cccnc2)cs1,7.1,0.0,13.8,44.1*,65.0,0.4
O=C(Cn1cccc1C(=O)c1ccccc1)NCc1ccccc1Cl,-6.9,-0.3,12.9,55.7*,41.2,4.3
Cc1cc(C)nc(NC(C)(C)C(=O)O)n1,0.0,44.0*,1.0,.,4.0,-0.8
COC(=O)C1=C(C)N(Cc2ccccc2C(F)(F)F)C(=NCc2ccccc2)NC1c1ccc(C(F)(F)F)cc1 (stereo not drawn),.,-0.2,-20.5,.,.,0.3
CN(C)CC(=O)N1CC2(C1)[C@H](c1ccccc1)[C@@H](CO)N2C(=O)C1CCC1,-0.8,.,.,.,.,.
Cc1ccc(C)c(Nc2nc(N)c3ccccc3n2)c1,1.4,-0.1,33.1*,.,47.0,4.1
Nc1c(Br)cc(Br)c2c1C(=O)c1c(cccc1S(=O)(=O)O)C2=O,-1.0,43.5*,-5.8,-6.3,-8.8,5.4
O=C(Nc1cccc(F)c1)c1ccc(-c2ccccc2C(F)(F)F)o1,-1.4,0.1,16.1,.,.,0.9
CCSC1=NCCN1S(=O)(=O)c1ccc2ccccc2c1,-9.1,43.6*,-2.1,.,-12.4,-2.3
Cc1ccc(S(=O)(=O)N(C)C[C@H]2OCCCC[C@@H](C)Oc3ccc(NC(=O)Nc4cccc5ccccc45)cc3C(=O)N([C@@H](C)CO)C[C@H]2C)cc1,-3.4,-0.1,.,4.4,.,.
CCCNC(=O)Nc1ccc2c(c1)C(=O)N(C)C[C@H](OC)[C@@H](C)CN(Cc1ccc(-c3ccccn3)cc1)[C@@H](C)CO2,.,.,.,96.7*,.,.
CCOC(=O)C1=C(C)N=c2sc(=Cc3ccc(OCC(=O)O)cc3)c(=O)n2C1c1ccc(Cl)cc1 (stereo not drawn),12.0,0.9,-1.2,0.1,.,-1.5
CO[C@@H]1CN(C)C(=O)c2cc(NC(=O)c3cc(C)on3)ccc2OC[C@@H](C)N(C(=O)C2CCC2)C[C@H]1C,0.5,0.0,.,0.9,.,.
Cn1c(SCC(=O)N2CCCC2=O)nnc1-c1ccccc1F,0.5,43.3*,-1.0,2.4,-2.4,-1.5
N#C[C@@H]1[C@@H](c2ccccc2C2=CCCCC2)[C@@H](CO)N1C(=O)c1ccccn1,-8.7,0.3,.,.,.,.
COc1ccc(CCN2CCCC(CN(C)C(=O)c3cc(C)oc3C)C2)cc1 (stereo not drawn),1.4,0.0,?,72.1*,74.7,7.8*
SMILES,AF4-AF9 inh,FGF22 binding,Wnt act,esBAF inh,MITF TRPM1 HTS,SMARCA2 activ
COCC#Cc1cnc2c(c1)C(=O)N([C@H](C)CO)C[C@@H](C)[C@H](CN(C)C(=O)c1ccc3c(c1)OCO3)O2,-3.5,0.0,.,-2.5,.,.
COc1ccc(-c2cc(-c3ccc(OC)c(OC)c3)n[nH]2)c(O)c1,.,.,.,.,.,1.6
Cc1ccc(S(=O)(=O)Nc2ccc3c(c2)C(=O)N([C@@H](C)CO)C[C@H](C)[C@H](CN(C)CC2CCCCC2)O3)cc1,-4.4,-0.4,.,3.0,.,.
CCOc1ccc(S(=O)(=O)N2CCCCC2)cc1NC(=O)C1CCCC1,-0.5,43.5*,-6.9,2.4,.,0.8
CN1CCN(C(=S)c2cn(Cc3ccc(Br)cc3)c3ccccc23)CC1,27.0*,0.3,-2.1,.,6.1,-2.7
O=c1c2ccccc2c2ccccc2c(=O)n1-c1ccccc1,-1.9,0.0,15.3,.,-5.9,-0.8
CCOC(=O)/C=C1/N(C)c2ccccc2C1(C)C,4.3,-0.3,41.2*,-0.4,16.2,-4.0
Cc1ccc(Nc2nc(N)c(C#N)c(CC#N)c2C#N)cc1,-0.2,44.0*,-3.8,.,50.1,-2.5
O=c1[nH]c(-c2cccnc2)nc2ccccc12,.,.,-4.1,-5.2,1.7,-2.0
Cc1cccn2c1nc(=S)n2C(=O)c1ccco1,.,.,71.8*,.,60.8,3.4
CCc1nc2ccc(C(=O)NCc3ccc(OC)cc3)cn2c1N(C)Cc1ccc(OC)cc1,2.4,0.6,-3.6,2.4,.,-5.0
COc1ccc2c(c1)OC1(C)CC2C(C(=O)c2ccccc2OC)C(=O)N1 (stereo not drawn),48.5*,-0.1,0.0,-7.3,.,-1.7
O=C(CCN1C(=O)c2cccc3cccc(c23)C1=O)NCc1ccco1,-0.9,43.6*,-6.1,.,3.8,-3.5
CN1[C@H](C(=O)Nc2nccs2)[C@@H](CO)[C@@H]2Cn3c(ccc(-c4ccccc4F)c3=O)[C@@H]21,2.8,0.0,.,3.3,.,.
O=C(Nc1ccc(Cl)cc1)c1ccco1,0.5,-0.1,45.4*,36.7,45.2,3.8
CCOC(=O)N/N=C/C(Cl)=C/c1ccccc1,2.4,-0.1,15.9,56.0*,74.8,2.4
CN1CCN(C(=O)/C=C/c2ccc3c(c2)OCO3)CC1,-0.7,-0.1,0.4,.,4.9,-1.0
CN1CCN(C(=O)CCCN2C(=O)/C(=C/c3cccc(Br)c3)SC2=S)CC1,27.4*,0.3,23.3,8.9,-18.0,0.5
CCCNC(=O)C[C@@H]1CC[C@@H]2[C@H](COc3ccc(NC(=O)c4cccc(F)c4)cc3C(=O)N2C)O1,-1.1,-0.1,.,1.8,.,.
Clc1ccc(SCc2cn3ccsc3n2)cc1,.,.,52.4*,.,79.6,0.9
Cc1noc(C)c1NC(=O)N(C)C[C@@H]1Oc2c(NC(=O)Nc3ccccc3)cccc2C(=O)N([C@@H](C)CO)C[C@@H]1C,.,.,.,-3.9,.,.
CCOC(=O)c1ccc(CN2C(=O)c3ccccc3S2(=O)=O)cc1,-5.3,0.1,1.6,2.2,.,-0.6
Cn1nc(C(=O)N2CCOCC2)c([N+](=O)[O-])c1C(=O)N1CCOCC1,-2.2,44.1*,2.1,.,-7.1,-0.2
NC(=O)C1CCN(c2nc(-c3ccccc3C(F)(F)F)cs2)CC1,.,.,14.0,68.0*,75.4,2.9
CN(C)c1ccc(N/C=C/C(=O)c2ccco2)cc1,.,.,42.9*,1.5,20.8,2.4
CSc1ccccc1NC(=O)c1cc2ncc(Br)cn2n1,-4.8,-0.2,34.7*,54.8*,72.8,4.7
COc1cccc(/C=N/NC(=S)NC2CC3CC2C2C=CCC32)c1O (stereo not drawn),.,0.2,-1.7,.,.,1.2
